Mcl-1 Bim block: inhibitors of Bim peptide binding to Mcl-1, primary screen, biochemical, bead-based flow cytometry, multiplex. Induced myeloid leukemia cell differentiation protein Mcl-1 (Homo sapiens), Q07820. Bim peptide-Mcl-1 binding. inhibition, % at 10 µM. hit rate 0.1% among 190,000; in the data active means inhibition above about 40%;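 further: 0% = no compound tracer wells and 100% = peptide blocker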
Target sequence (Q07820 whole entry, looked up): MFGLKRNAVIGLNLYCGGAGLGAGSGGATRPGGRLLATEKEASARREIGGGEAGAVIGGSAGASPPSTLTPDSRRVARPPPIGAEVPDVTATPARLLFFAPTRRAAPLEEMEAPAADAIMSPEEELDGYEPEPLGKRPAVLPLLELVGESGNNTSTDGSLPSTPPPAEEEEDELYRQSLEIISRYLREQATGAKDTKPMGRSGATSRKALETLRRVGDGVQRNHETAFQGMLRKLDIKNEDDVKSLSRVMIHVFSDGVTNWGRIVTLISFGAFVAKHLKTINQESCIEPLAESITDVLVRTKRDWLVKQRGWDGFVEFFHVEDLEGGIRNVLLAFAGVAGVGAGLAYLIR
Hck-Nef inh: inhibitors of Nef-activated human Hck kinase, primary screen, biochemical, Z-Lyte FRET, 384-well, Hck-YEEI. inhibition, % at 20 µM. hit rate 0.68% among 220,000. Recombinant Hck-YEEI plus Nef, Z-Lyte FRET kinase assay. Tyrosine-protein kinase HCK (Homo sapiens), P08631;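 active means Hck-Nef kinase inhibition above about 50%, limit read from the data; inactive means inhibition below that limit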;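 further: 0% = DMSO with Hck plus Nef and 100% = Hck alone without Nef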
Mcl1-Noxa inh: Mcl-1/Noxa binding inhibitors, primary screen, biochemical, TR-FRET, 1536-well. Induced myeloid leukemia cell differentiation protein Mcl-1 (Homo sapiens), Q07820. TR-FRET Mcl-1/Noxa peptide binding, 2 h. inhibition, % at 21.7 µM. hit rate 1.5% among 220,000. AID 1022, 2008;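 active means compounds that cut the protein-peptide binding signal by more than 50% relative to plate controls in a single-dose test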;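 further: His-tagged Mcl-1 with rhodamine Noxa BH3 peptide and terbium anti-His antibody; 0% = Mcl-1 plus Noxa peptide wells and 100% = peptide-only wells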
14-3-3 Bad PPI: inhibitors of 14-3-3 zeta/Bad binding, primary screen, biochemical, TR-FRET, bovine 14-3-3 zeta; 14-3-3 protein zeta/delta (Bos taurus), P63103; inhibition, % at 21.7 µM; TR-FRET 14-3-3zeta/Dy647-pBad peptide displacement, 1 h; hit rate 0.71% among 220,000;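 active means inhibition above about 70%, limit read from the data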;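 further: 0% = full 14-3-3 plus peptide FRET controls and 100% = background without 14-3-3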
Target sequence (P63103 whole entry, looked up): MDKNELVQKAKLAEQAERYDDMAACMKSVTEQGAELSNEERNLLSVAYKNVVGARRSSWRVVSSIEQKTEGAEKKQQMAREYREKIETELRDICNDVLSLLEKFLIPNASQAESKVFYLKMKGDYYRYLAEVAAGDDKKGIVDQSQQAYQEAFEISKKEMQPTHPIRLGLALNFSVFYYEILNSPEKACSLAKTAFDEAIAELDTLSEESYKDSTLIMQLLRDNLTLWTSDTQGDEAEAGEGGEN
eIF4E-4G inh: eIF4E–eIF4G protein interaction inhibitors, primary screen, biochemical, uHTS, TR-FRET, eIF4GI fragment; TR-FRET eIF4E-eIF4GI(517-606) binding, 2 h; AID 782, 2007; inhibition, % at 21.7 µM; hit rate 0.37% among 220,000;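 active means inhibition above about 30%, limit read from the data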;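 further: 0% = full FRET control wells and 100% = background wells lacking eIF4GI fragment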
Mcl1 Bid PPI: Mcl-1/Bid binding inhibitors, primary screen, biochemical, TR-FRET, 1536-well; TR-FRET Mcl-1/Bid-Dy647 peptide binding; inhibition, % at 21.7 µM; hit rate 0.97% among 220,000;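 active means compounds that cut the binding signal by more than half at the single screening dose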;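 further: His-tagged Mcl-1 with europium anti-His antibody binding Bid BH3 peptide; 0% = Mcl-1 plus peptide wells and 100% = peptide-only wells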
An asterisk follows results filed as active; nt = no result shown; [ ] = another dose, or the depositor's remark. Shown are actives, neighbours in structure and some others; about 3.5% of the full set was active somewhere.

SMILES	Mcl-1 Bim block	Hck-Nef inh	Mcl1-Noxa inh	14-3-3 Bad PPI	eIF4E-4G inh	Mcl1 Bid PPI
CCCCCCOC(=O)C(C#N)c1nc2ccccc2nc1N1CCN(C)CC1 (stereo unspecified)	-1	3	53*	-18	3	-14
Cc1[nH]n(-c2ccc(Br)cc2)c(=O)c1C=Nc1ccc(S(=O)(=O)Nc2nccs2)cc1	0	5	79*	3	4	-71
CCSc1nnc(-c2cc(Br)ccc2NC(C)=O)c(=O)[nH]1	nt	19	-4	4	96*	-8
COc1cc(/C=C2\CC/C(=C\c3cc(OC)c(O)c(OC)c3)C2=O)cc(OC)c1O	17	30	101*	-3	40*[fluorescence artefact?]	-2
CCOC(=O)c1sc2nc3c(SCC(=O)O)cc(C(=O)c4cc(F)ccc4O)cn3c(=O)c2c1C	1	2	86*	4	22	-130
CCC(/C=N/NC(=O)C(N)=O)CC	-3	-16	10	10	1	-8
Cc1ccc(Cn2c(=N)n(CC(O)COc3ccccc3)c3ccccc32)cc1 (stereo unspecified)	0	-2	17	2	-2	-6
N=C(N=C(N)N)N1CCc2ccccc21	0	16	-2	-2	-1	-30
CC1(C)CC(=O)C(N=Nc2cc(Cl)c(Cl)c(Cl)c2)=C(O)C1	42*	11	1	-11	-6	-34
COc1cc(/C=N/NC(=O)C2C3CCCCC32C)cc(Br)c1O (stereo unspecified)	-6	5	51*	-12	0	-13
CCOC(=O)c1cnc(Nc2nc3ccccc3o2)nc1CN1CCN(C)CC1	-1	1	-67	-20	2	-62
O=C(CO/N=C/c1ccccc1OC(F)F)N1CCc2ccccc21	0	2	7	84*[fluorescence artefact?]	26	-16
CCOC(=O)c1c(NC(=O)c2cc(-c3cccc(O)c3)on2)sc(C(C)=O)c1C	-1	34	63*	43	13	40
O=C1OCCN1C(=O)[C@H]1[C@H](c2ccc(F)cc2)C(c2ccc(F)cc2)=NN1c1ccccc1	60*	-4	-17	3	4	0
CC(=O)N1CCN(c2ncnc3sc(-c4ccccc4)cc23)CC1	0	29	21	4	2	6
O=C(c1cccs1)N1CCC(Cc2ccccc2)CC1	-2	0	10	-1	0	5
O=[N+]([O-])c1ccc(O)c2cccnc12	-1	20	25	-20	2	-38
O=C(COC(=O)CNS(=O)(=O)c1c(Cl)cccc1Cl)Nc1cccnc1Cl	0	-25	19	0	-9	-38
CC(C)[C@H](NC(=O)c1ccco1)C(=O)OCC(=O)Nc1ccccc1OC(F)F	-1	20	9	-7	-7	-17
CC1(C)CC(Nc2ccc(Nc3ccccc3)cc2)CC(C)(C)N1	nt	-83	8	-8	8	-241
COc1cc(/C=N/NC(=O)c2cccnc2)ccc1OS(=O)(=O)c1cc(C)ccc1C	9	-1	37	20	1	10
COc1ccc(C(CC(=O)N2CCCC2)c2c(OC)cc(OC)c3c(-c4ccccc4)cc(=O)oc23)cc1 (stereo unspecified)	nt	29	87*	40	34*	-111
CCc1ccc2nc(NC(=O)Cn3cnc4ccccc4c3=O)sc2c1	-1	55*	18	0	20	-6
C1CCN=C(Nc2nn[nH]n2)CC1	0	7	31	71*	6	18
COc1ccc(NC(=O)C(=O)N/N=C/c2cccnc2)cc1	nt	24	4	-3	85*	-30
SMILES	Mcl-1 Bim block	Hck-Nef inh	Mcl1-Noxa inh	14-3-3 Bad PPI	eIF4E-4G inh	Mcl1 Bid PPI
O=C1CC(c2ccc(O)c(O)c2)Oc2cc(O)cc(O)c21 (stereo unspecified)	nt	37	15	5	-13	-70
CS(=O)(=O)N(CC(=O)Nc1ccccc1Cl)c1ccc(Cl)cc1	0	18	7	-4	-1	-18
S=C(Nc1ccccc1Cl)Nc1ccc(Cl)cc1Cl	-2	1	15	-13	-13	-11
Cc1ccc(OCC(=O)NNc2c3ccccc3nc3ccccc23)cc1	1	12	51*	17	-7	62*
O=C1NC(Cc2ccccc2)C(=O)N1Cc1cc([N+](=O)[O-])cc2c1OCOC2 (stereo unspecified)	-2	29	7	3	2	7
COc1ccccc1NC(=O)N1CCN(Cc2ccc3c(c2)OCO3)CC1	nt	0	7	8	2	-6
O=C(Nc1cccc(S(=O)(=O)N2CCOCC2)c1)c1c2c(nc3ccccc13)CCC2	0	18	74*	-23	13	-51
O=C(COC(=O)c1ccccc1NC(=O)C1CC1)c1ccc2c(c1)OCCO2	-3	-1	-1	71*	3	-14
CC(C)(C)C1=CC(=Nc2ccccc2N)C=C(C(C)(C)C)C1=O	-3	2	-11	-14	8	-8
Cc1cc(NC(=O)c2cc3ccccc3oc2=O)no1	-4	0	nt	10	-5	16
O=[N+]([O-])c1ccc2sc(SCc3nc4ccccn4c3Br)nc2c1	-1	9	56*	31	4	-18
O=C1NC(=S)N/C1=C/c1cccn1-c1ccc([N+](=O)[O-])cc1	-4	46	80*	2	23	-42
CCc1nnc(NC(=O)Cc2ccc(OCc3c(C)noc3C)cc2)s1	0	1	0	-6	65*	-18
C=CCOc1ccc(Br)cc1/C=N/O	0	3	11	-5	2	-13
N#CCc1nn(-c2ccc(F)cc2)c(N)c1C#N	5	21	15	-27	3	-40
COc1cc(/C=C2/C(C)=C(C#N)c3nc(N)c(C#N)c(C)c32)ccc1OCC(=O)O	4	28	18	-3	2	-69
O=Nc1c(-c2cccc([N+](=O)[O-])c2)nc2ncccn12	nt	-65	55*	-3	12	-6
Cc1ccc(NC(=O)c2sc3nc4c(c(-c5ccco5)c3c2N)CCC4)cc1	-3	0	17	-3	4	-17
O=c1c2c3nc4ccccc4nc3n(Cc3ccccc3)c2ncn1Cc1ccco1	4	16	73*	13	-5	2

Assay outcomes as filed in PubChem BioAssay.
